Source: PubChem
Rows were chosen to be rich in hits. Some 8.7% of all compounds tested hit in one or more screens of this group.
JMJD2A Tudor: JMJD2A Tudor domain (human) inhibition; Potency, µM (series often up to 114 µM), for inactives: top-dose activity change, negative = inhibition, hits mostly inhibitors; AlphaScreen JMJD2A-Tudor / H3K4me3 peptide binding; O75164; hit rate 4.4% among 390,000; AID 504339; further: on the % scale 0 is the no-effect control and ±100 the full control effect; nearly all actives have a fitted effect of over 50% in size
Sfp inh: blocks B. subtilis Sfp PPTase activity; Q9F4F7; AID 1490; Biochemical Sfp PPTase activity, qHTS; hit rate 3.5% among 310,000; Potency, µM, without a hit: largest response in the series, negative = inhibition, usual class: inhibitors;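 further: the enzyme is Sfp with the accession as filed and its product quenches rhodamine fluorescence; 0% = enzyme reaction without inhibitor and -100% = no enzyme wells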
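Buffer: 50 mM Hepes-Na pH 7.6, 10 mM MgCl2, 0.01% Nonidet P-40, 0.01% BSA. Enzyme 15 nM, pre-exposed to compound 15 min; substrates then added and fluorescence change tracked over 30 min.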
12-LOX inh: inhibitors of human 12S-lipoxygenase ALOX12; P18054; purified 12hLO, xylenol orange hydroperoxide absorbance; Potency, µM (titrated, usually from 108 µM), without a hit: top-dose activity change, negative = inhibition, most hits filed as inhibitors; hit rate 1.1% among 580,000; further: on the % scale 0 is the no-effect control and ±100 the full control effect
Target sequence (P18054 whole entry, looked up): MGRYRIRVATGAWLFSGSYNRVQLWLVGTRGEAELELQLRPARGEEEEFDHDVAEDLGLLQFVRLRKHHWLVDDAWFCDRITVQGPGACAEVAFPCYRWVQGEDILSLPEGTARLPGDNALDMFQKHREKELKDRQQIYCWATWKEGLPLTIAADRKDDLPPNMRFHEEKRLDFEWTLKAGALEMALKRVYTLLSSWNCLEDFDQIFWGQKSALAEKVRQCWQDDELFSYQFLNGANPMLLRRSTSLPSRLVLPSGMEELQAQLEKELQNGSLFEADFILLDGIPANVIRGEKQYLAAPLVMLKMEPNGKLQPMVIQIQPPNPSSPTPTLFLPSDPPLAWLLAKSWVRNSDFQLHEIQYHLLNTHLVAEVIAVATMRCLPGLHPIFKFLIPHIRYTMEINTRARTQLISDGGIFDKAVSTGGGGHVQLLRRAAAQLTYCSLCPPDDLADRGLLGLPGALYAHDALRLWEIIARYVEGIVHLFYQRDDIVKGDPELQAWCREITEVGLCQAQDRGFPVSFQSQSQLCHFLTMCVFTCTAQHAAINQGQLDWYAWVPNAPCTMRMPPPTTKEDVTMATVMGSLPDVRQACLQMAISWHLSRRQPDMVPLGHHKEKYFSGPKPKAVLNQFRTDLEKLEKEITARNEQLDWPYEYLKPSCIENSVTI
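Purified human 12hLO at 150 nM in 25 mM Hepes, 0.01% Triton X-100, pH 7.0, preincubated 15 min at room temperature with compound. Reaction started with 40 uM arachidonic acid, 30 min at room temperature. Hydroperoxide measured by Fe-xylenol orange, 573/405 nm absorbance ratio.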
G9a inh: G9a (human) methyltransferase inhibition; Q96KQ7; G9a H3K9 monomethylation, AlphaScreen, 2 h; Potency, µM (top dose mostly 102 µM), without a hit: at the top dose activity, negative = inhibition, most hits filed as inhibitors; hit rate 8.8% among 350,000; further: on the % scale 0 is the no-effect control and ±100 the full control effect; nearly all actives have a fitted effect of over 75% in size
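AlphaScreen read-out: biotin-H3K9 peptide (500 nM) methylation by 20 nM enzyme with 20 uM SAM, 2 h at room temperature after 15 min compound preincubation; anti-monomethyl H3K9 antibody plus donor/acceptor beads, 10 min dark.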
BAZ2B inh: inhibitors of human BAZ2B bromodomain. Q9UIF8. AlphaScreen BAZ2B-H3K14Ac peptide displacement. Potency, µM (highest dose often 114 µM), inactives show at the highest dose activity change, negative = inhibition, most hits filed as inhibitors. hit rate 4.4% among 360,000; further: on the % scale 0 is the no-effect control and ±100 the full control effect; nearly all actives have a fitted effect of over 60% in size
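Complex of BAZ2B and biotin-H3K14Ac (50 nM apiece) forms over 30 min at RT, then faces library compounds up to 110 uM for another 30 min; AlphaScreen beads added, 20 min dark incubation, luminescence read.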
HP1b chromo inh: HP1-beta chromodomain-methylated histone interaction inhibition; AID 540317; AlphaScreen HP1-beta / biotin-H3K9me3 peptide binding; hit rate 0.56% among 390,000; Potency, µM (series often up to 114 µM), inactives show at the top dose activity change, negative = inhibition, hits mostly inhibitors; further: nearly all actives have a fitted effect of over 70% in size
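HP1-beta protein (50 nM final) preincubated 30 min at room temperature with biotinylated H3(1-18)K9me3 peptide (50 nM) in PBS pH 7.4, 0.01% Tween-20, then compound added for 30 min. AlphaScreen streptavidin donor/nickel chelate acceptor beads (10 ug/mL final), 30 min dark, luminescence read.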
Active calls of the source: *; i = inactive; ? = inconclusive; nt = no result shown; ! = repeats disagree; [ ] = another dose, or the depositor's remark. The call rests on the fitted dose curve; in most records, active means well fitted curve in the direction sought with a large enough effect; inconclusive means small, poorly fitted or top-dose-only effect, or another doubt; inactive means no such curve, though single readings can be large; an effect the other way counts as inactive or inconclusive. Potency means the concentration at half of the fitted maximal effect.

SMILES	JMJD2A Tudor	Sfp inh	12-LOX inh	G9a inh	BAZ2B inh	HP1b chromo inh
Cc1ccc(C(=O)Oc2ccc(C(=O)COC(=O)C3CC(=O)N(Cc4ccco4)C3)cc2)cc1 (stereo unspecified)	?	?	nt	?	50µM*	-18%
CN(CCCC(=O)O)c1ccc(N=Nc2ccc([N+](=O)[O-])cc2)cc1	22µM*	nt	18%	nt	nt	11µM*
COc1cccc2cc(-c3cc(=O)oc4cc(OCC(=O)C(C)(C)C)ccc34)c(=O)oc12	nt	nt	-22%	nt	nt	nt
O=C(NCc1ccccn1)C1CCN(Cc2cccc(OCc3ccccc3)c2)CC1	3.5µM*	-27%	6%	-14%	?	?
N=C1C=CC(=C(c2ccc(N)cc2)c2ccc(N)cc2)C=C1	7.1µM*	nt	-21%	nt	nt	?
Cc1cccc(OCC(=O)OCC(=O)Nc2sccc2C(N)=O)c1	5%	nt	18%	nt	nt	17%[57 µM]
CC(C)c1ccccc1NC(=O)COC(=O)c1c2c(nc3ccccc13)CCN(Cc1ccccc1)C2	-28%	-7%	-5%	5%[59 µM]	-10%	9%
O=C(NC(=S)Nc1ccc2c(c1)OCO2)c1ccc(Cl)cc1	-18%	?	-16%	?	-4%	-7%
COc1ccc(S(=O)(=O)N(C)C)cc1NC(=O)[C@H](Cc1ccccc1)N1C(=O)c2ccccc2C1=O	-7%	15%	-18%	50µM*	3%	37%
COCCNC(=O)[C@@H]1C[C@H](Oc2ccccc2)CN1C(=O)c1ccc2ccccc2n1	nt	nt	45%	nt	nt	nt
C#CCOCCOCCOCCNc1nc(N2CCN(C(=O)C([C@@H](C)O)n3cc([C@@H](N)CCCCN)nn3)CC2)nc(N2CCN(C(=O)[C@H](CCCCN)n3cc([C@@H](N)[C@H](C)CC)nn3)CC2)n1 (stereo partly specified)	?	nt	11%	nt	nt	88%
S=C(Nc1ccc(Cl)cc1Cl)N1CCCCC1	-7%[57.1 µM]	-1%	7%	29%[59 µM]	7%	?
O=C(NCC1CCN(c2cc(-c3ccccc3)[nH]n2)CC1)c1ccc(=O)[nH]c1	nt	nt	10%	nt	nt	nt
Cc1ccccc1NC(=O)CC1SC(=O)N(c2ccccc2)C1=O (stereo unspecified)	-15%[11.4 µM]	?	0%	?	?	-14%
CC(Sc1nc2ccccc2o1)c1nc2ccccc2c(=O)[nH]1 (stereo unspecified)	nt	nt	-4%	nt	nt	nt
O=C(O)c1ccc2c(c1)[C@@H]1C=CC[C@@H]1[C@H](c1ccccn1)N2	6.3µM*	nt	-13%	nt	nt	?
CN1CCC2(C1)CN(Cc1ccccc1)c1ccc(C(=O)NC3CCC(O)CC3)cc12 (stereo unspecified)	nt	nt	49%[176 µM]	nt	nt	nt
FC(F)(F)c1cccc(NC(=S)Nc2cccc(NC(=S)Nc3cccc(C(F)(F)F)c3)n2)c1	?	20µM*	-23%	nt	?	?
O=C(O)Cc1ccc(S(=O)(=O)Cc2ccccc2)cc1	nt	nt	1µM*	nt	nt	nt
O=C(COC(=O)c1ccc(Cl)nc1)Nc1ccc(N2CCOCC2)cc1	-13%	nt	?	56µM*	22%	-12%
O=C(COC(=O)c1cc([N+](=O)[O-])ccc1N1CCOCC1)Nc1ncc(Cl)cc1Cl	?	-5%	203%	9%[12.7 µM]	45µM*	1%
O=C(O)C1CC(C(=O)O)SS1 (stereo unspecified)	32µM*	nt	?	nt	nt	-6%
COc1cc(O)c2c(c1)C(=O)c1cc(C)cc(O)c1C2=O	nt	-27%	?	nt	nt	nt
CCCN(CCC)C(=S)NC(=O)c1ccc(-c2ccccc2)cc1	50µM*	?	?	30%[12.7 µM]	?	16%
CN(C)C[C@@H]1CN(c2ccncn2)C[C@H]1NC(=O)COc1ccc(Cl)cc1	nt	nt	62%	nt	nt	nt
SMILES	JMJD2A Tudor	Sfp inh	12-LOX inh	G9a inh	BAZ2B inh	HP1b chromo inh
COc1ccc(C)cc1NC(=O)C(NS(=O)(=O)c1cccs1)c1ccccc1 (stereo unspecified)	-3%	nt	-17%	3%[59 µM]	-2%	26%
CCOc1cc(/C=N/N=C2/NC(=O)C(CC(=O)O)S2)ccc1OS(=O)(=O)c1ccc(C)cc1 (stereo unspecified)	-7%	23%	1%	11%	?	26%
C=CCN(CC=C)Cc1c(C(=O)N2CCN(C3CCCCC3)CC2)nc2ccccn12	nt	nt	-12%	nt	nt	nt
CCOc1cc2[nH]c(=S)n(CCN3CCCCC3CC)c(=O)c2cc1OCC (stereo unspecified)	-33%	9%	?	56µM*	2%	15%
CCOC(=O)N1CCN(C(=O)CN(c2cc(Cl)ccc2Cl)S(C)(=O)=O)CC1	nt	nt	4%	nt	nt	nt
Cc1cc(=O)c2ccccc2n1CC(=O)O	nt	nt	-11%	nt	nt	nt
Cc1nnc2n1CCC(NC(=O)c1cccn1C)CC2 (stereo unspecified)	nt	nt	26%	nt	nt	nt
CCc1ccc2nc(SCC(=O)N3CC(=O)Nc4ccccc43)c(C#N)cc2c1	50µM*	-8%	-4%	-6%[59 µM]	-6%	?
CCN1CCC2(Cc3ccccc3CN(C(=O)c3c(C)noc3C)C2)C1 (stereo unspecified)	nt	nt	6%[6.33 µM]	nt	nt	nt
CCOC(=O)C(=O)Nc1nnc(C2CCCCC2)s1	-8%	?	?	8.9µM*	-14%	-10%
O=[N+]([O-])c1cc(CN2CCN(c3ccccc3)CC2)c(O)c2ncccc12	10µM*	24%	?	?	3.2µM*	18%
CC(C(=O)N(C)C1(C#N)CCCCC1)N(C)CC(=O)Nc1cccc(F)c1 (stereo unspecified)	nt	nt	-6%	nt	nt	nt
C/C(=N\NC(=O)c1cc(C)nc2ccccc12)c1ccccn1	20µM*	nt	i	25%[2.33 µM]	7.9µM*	44%
COc1ccc(OC)c(NC(=O)c2c(NC(=O)CCC(=O)O)sc3c2CCCCC3)c1	?	50µM*	?	45µM*	-37%	-19%
CCCCCCOC1(c2ccccc2)OC(=O)c2ccccc21 (stereo unspecified)	76%	-1%	14%	84%[59 µM]	152%	224%
